About 7,500 (2.1%) of roughly 360,000 compounds were called active. Entries that show only a call come without a potency. About 8% were inconclusive and are not listed. Calls come from the whole dose curve; as a rule, active = well fitted cell-killing curve with a large enough effect; inconclusive = small, poorly fitted or top-dose-only effect, or effect the other way, or another doubt; inactive = no such curve, though single readings can be large or run the other way. The full list was thinned out, with actives kept by preference.
assay: qHTS for induction of synthetic lethality in tumor cells producing 2HG: qHTS for the HT-1080-IDH1KD cell line; settings: HT-1080 IDH1 knockdown viability, ATP luminescence, 48 h; series mostly up to 46.1 µM
Procedure, shortened: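 Viability of IDH1-knockdown HT-1080 fibrosarcoma cells was assessed by CellTiter-Glo after 48 h at 37 °C with titrated compound; concentration-effect curves were classified by fit quality and response size.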
Potency is the fitted concentration of half-maximal effect.

Q: Which Potency does the source give for `CC1(C(=O)Nc2ccc3c(c2)OCCO3)CSCC(=O)N1CCOc1ccccc1` (stereo not drawn) here?
A: Its Potency is “inactive”.

Q: With `CCCCN1C[C@H](c2ccc(Br)cc2)[C@@H](CC(=O)Nc2ccc(Br)cc2)C1=O` as the compound, how does the Potency read?
A: Its Potency is “inactive”.

Q: With `Cc1nc2c(OCc3ccc(Cl)cc3)cccn2c1N(C)Cc1cccs1` as the compound, how does the Potency read?
A: Its Potency is 16.4 µM (active).

Q: Which Potency does the source give for `Cc1cc(C)nc(SCC(=O)N(C)C)n1` here?
A: Its Potency is “inactive”.

Q: Which Potency does the source give for `O=C(Nc1cccc(-c2cscn2)c1)C1CCN(Cc2ccsc2)CC1` here?
A: The Potency was “inactive”.

Q: With `CC1(C(=O)NCc2ccc3c(c2)OCO3)CCN1C(=O)Cc1cccc2ccccc12` (stereo not drawn) as the compound, how does the Potency read?
A: Its Potency is “inactive”.

Q: Which Potency does the source give for `OCCc1ccc(NCCc2ccco2)cc1` here?
A: Its Potency is “inactive”.

Q: With `Cc1ccc(NC(=S)N(CCN2CCCCC2)Cc2ccco2)cc1C` as the compound, how does the Potency read?
A: The Potency was “inactive”.

Q: For `CC1(C(=O)NS(=O)(=O)c2ccc(C#N)cc2)CCN1C(=O)CC1CCCC1` (stereo not drawn), which Potency is on record?
A: Its Potency is “inactive”.

Q: Which Potency does the source give for `CC1CCCN(S(=O)(=O)c2ccc(C(=O)Nc3nnc(-c4ccncc4)o3)cc2)C1` (stereo not drawn) here?
A: Its Potency is “inactive”.

Q: With `CCCCNC(=O)OC1CC2CC1[C@H]1CCCCN1C2=O` (stereo partly drawn) as the compound, how does the Potency read?
A: Its Potency is 25.9 µM (active).

Q: For `CCS(=O)(=O)Nc1ccc(C2=NN(C(C)=O)C(c3cccs3)C2)cc1` (stereo not drawn), which Potency is on record?
A: Its Potency is 16.4 µM (active).

Q: With `COc1ccc(-c2csc(C(O)c3cccc(Cl)c3)n2)cn1` (stereo not drawn) as the compound, how does the Potency read?
A: Its Potency is “inactive”.

Q: For `Cc1ccc(S(=O)(=O)NC2CCCCCC2)cc1`, which Potency is on record?
A: The Potency was “inactive”.

Q: Which Potency does the source give for `COc1cc2nc(N3CCCN(C)CC3)nc(NC(C)C)c2cc1OC` here?
A: Its Potency is “inactive”.

Q: With `CSc1ncccc1C(=O)NCC(c1ccco1)N1CCCCC1` (stereo not drawn) as the compound, how does the Potency read?
A: The Potency was “inactive”.

Q: With `C=CCOc1cccc(C2C(C(=O)c3ccc(C)o3)=C(O)C(=O)N2CCN2CCOCC2)c1` (stereo not drawn) as the compound, how does the Potency read?
A: Its Potency is “inactive”.

Q: For `COc1ccccc1Cc1c(-c2ccc(Cl)cc2)nc2c3ccccc3ccn12`, which Potency is on record?
A: The Potency was “inactive”.

Q: For `Cn1ncc([N+](=O)[O-])c1C(=O)Nc1cc(Cl)ccc1Cl`, which Potency is on record?
A: The Potency was “inactive”.

Q: For `CCCCN(C(C)=O)c1ccc2c(c1)C1CC2CCN1Cc1ccccc1` (stereo not drawn), which Potency is on record?
A: Its Potency is “inactive”.

Q: For `CCOC(=O)C1CCN(c2c(Nc3cc(C)cc(C)c3)c(=O)c2=O)CC1`, which Potency is on record?
A: The Potency was 4.61 µM (active).

Q: For `CCCc1ccc(S(=O)(=O)N2CCN(C(=O)c3cc(C)on3)CC2)cc1`, which Potency is on record?
A: The Potency was “inactive”.

Q: With `Cc1ccc(C)c(NC(=O)CCC(=O)NNC(=O)c2cccs2)c1` as the compound, how does the Potency read?
A: The Potency was “inactive”.

Q: With `COc1ccc(C(=O)NCC2CCCO2)cc1S(=O)(=O)NCc1ccc(Cl)cc1` (stereo not drawn) as the compound, how does the Potency read?
A: The Potency was “inactive”.

Q: For `CCC1(CC)Cc2ccccc2-c2nc(CCl)[nH]c(=O)c21`, which Potency is on record?
A: Its Potency is “inactive”.

Q: With `CCc1nc2ccc(C(=O)NC3CCN(Cc4ccccc4)CC3)cn2c1N(C)CCN1CCOCC1` as the compound, how does the Potency read?
A: Its Potency is “inactive”.

Q: With `O=CNc1cc(-c2ccc(C(=O)N3CCOCC3)cc2)cn2c(-c3ccc(F)cc3)cnc12` as the compound, how does the Potency read?
A: Its Potency is 13 µM (active).

Q: For `COc1ccc(CNS(=O)(=O)c2cc(-c3cc(C)no3)ccc2C(C)C)cc1`, which Potency is on record?
A: The Potency was 3.66 µM (active).

Source: PubChem BioAssay AID686971 (National Center for Advancing Translational Sciences (NCATS), 2013)
